Laboratory results as given in the supplement of paper PMC10338343.
± gives the standard deviation.

Assays:
[1] = tested on: MILI (PIWIL2) piRISC loaded with L1MC piRNA (26 nt); assay: pre-steady-state target cleavage rate (min^-1); guide: L1MC piRNA 5'p-UAACUAAAUACUAUGCAAGCUGUAGG; higher = faster piRNA-guided slicing of the target; conditions: auxiliary factor: 500 nM mouse GTSF1;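 also: 1 nM active piRISC with 0.1 nM target library at 33 °C single turnover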
How it was run: (§1)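 In this Cleave-'n-Seq assay, uncleaved targets were sequenced and normalised to depth and to weakly complementary targets. They came from a transcribed, DNA-blocked target RNA library […] mixed with 1 nM active affinity-purified piRISC carrying one synthetic guide, with or without 500 nM GTSF1 partner protein, in HEPES–potassium acetate buffer at 33 °C for 0–8 or 0–960 min. After three trials were pooled and k3 was capped at 0.0001 min^-1, the pre-steady-state cleavage rate was obtained from a burst-and-steady-state fit.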

[2] = tested on: EfPiwi piRISC loaded with L1MC piRNA (26 nt); assay: pre-steady-state target cleavage rate (min^-1); auxiliary factor: 500 nM Ephydatia muelleri Gtsf1; guide: L1MC piRNA 5'p-UAACUAAAUACUAUGCAAGCUGUAGG; MIWI and MILI are mouse PIWI proteins and EfPiwi is from a freshwater sponge; tags in brackets are library labels; higher = faster piRNA-guided slicing of the target
How it was run: as §1

Sequence	pre-steady-state target cleavage rate [1]	pre-steady-state target cleavage rate [2]
UCCUGGUAGUGCUUGCAUAGUAUUUAGAAA	0.0343 ± 0.013	0.00197 ± 0.0017
UCCUCCUACAGCUUGCAUAGUAUUUAGCUUA	0.253 ± 0.075	0.00683 ± 0.0027
UCCUCCUUGAGCUUGCAUAGUAUUUUCAAA	0.0637 ± 0.016	0.00265 ± 0.0021
UCCUCCUACAGCUUGCAUAGAUUUUAGAAA	0.0147 ± 0.0053	0.00312 ± 0.0024
UCCUCCUACAGCUUGCAUAGUAUUAUGAAA	0.115 ± 0.029	0.00358 ± 0.0025
UCCUGGAACACCUUGCAUAGUAUUUUGUUA	0.14 ± 0.035	0.00343 ± 0.0029
UCCUGGAUGAGCUUGCAAUAGUAUUUAGUUA	0.00505 ± 0.0031	0.00597 ± 0.003
UCCUGCUACACCUUGCAUAGUAUUUACUUA	0.102 ± 0.034	0.00306 ± 0.003
UCCUGGAACAGCUUGCAUAGUAUUUAGUA	0.191 ± 0.02	0.00384 ± 0.0024
UCCUGGAUGAGCUUGCUUAGUAUUAAGUUA	0.128 ± 0.021	0.00314 ± 0.0031
UCCUGGAUGAGCUAGCAUAGUAUUUAGAAA	0.209 ± 0.049	0.00297 ± 0.0019
UCCUCCUACAGGAUGCAUAGUAUUUAGAAA	0.0838 ± 0.015	0.00396 ± 0.0014
UCCUGGAACAGGUUCCAUAGUAUUUAGUUA	0.202 ± 0.066	0.00255 ± 0.0024
UCCUCCUACAGGUUGCAUAGUAUUUACAAA	0.052 ± 0.014	0.00321 ± 0.0024
UCCUGGAUGUCCUUGCAUAGUAUUUAGGUA	0.0702 ± 0.017	0.00431 ± 0.0026
UCCUGGAUGAGCUUGCCAUAGUAUUUAGUUA	0.0808 ± 0.016	0.0035 ± 0.0026
UCCUCCUACAGCUUGCAUAGUAUUAUCUUA	0.105 ± 0.025	0.00351 ± 0.0027
UCCUGCAACAGCUUGCAUAGUAUUUAGAAA	0.138 ± 0.026	0.00432 ± 0.0016
UCCUGCUACAGCUUGCAUAGUAUUUCGUUA	0.132 ± 0.033	0.00379 ± 0.0018
UCCUGCUACAGCUUGCAUAGUAAUAAGUUA	0.238 ± 0.03	0.0044 ± 0.002
UCCUGGAACAGCAUGCAUAGUAUUUUGUUA	0.116 ± 0.017	0.00267 ± 0.0022
UCCUCCUACAGCUUGCAUAGAUUUUAGUAA	0.0588 ± 0.015	0.00392 ± 0.0025
UCCUGGUACAGCUUGCUUAGUAUUUAGAUA	0.122 ± 0.024	0.00305 ± 0.0025
UCCUGGAACUCGUUGCAUAGUAUUUAGAAA	0.136 ± 0.021	0.00502 ± 0.004
UCCUGGAUGAGCUUGCAUAGUAUUUACAAA	0.0638 ± 0.018	0.00416 ± 0.0028
UCCUCCUACAGCUUCCAUUGUAUUUAGUUA	0.0834 ± 0.015	0.00393 ± 0.0019
UCCUGGAUCAGCUUGCAUAGUAUUAAGUAA	0.178 ± 0.03	0.00602 ± 0.0026
UCCUGCUACAGCUUGCAUAGUAUUUUCUAA	0.0874 ± 0.021	0.00646 ± 0.0026

Sequence	pre-steady-state target cleavage rate [1]	pre-steady-state target cleavage rate [2]
UCCUGGAUCAGCUUGCUUAGUAUUUAGAAA	0.0821 ± 0.019	0.00269 ± 0.0022
UCCUGGAUGAGCUUGCAUAGUAUUUAUUUA	0.0843 ± 0.024	0.00435 ± 0.0029
UCCUGCUACAGCUAGCAUAGUAUUUACUUA	0.351 ± 0.051	0.00364 ± 0.0025
UCCUCCUAGAGCUUGCAUAGAAUUUAGUUA	0.0513 ± 0.0099	0.00468 ± 0.0013
UCCUGGAUGAGCUUGUCAUAGUAUUUAGUUA	0.0971 ± 0.013	0.00721 ± 0.0027
UCCUGGAUCAGGUUGCAUAGUAUUUAGAAA	0.185 ± 0.029	0.00341 ± 0.0019
UCCUCCUACAGCUUGCAUAGUAUUUAGAUUA	0.122 ± 0.022	0.0103 ± 0.0044
UCCUGGAUGUGCUUGACAUAGUAUUUAGUUA	0.0338 ± 0.009	0.0797 ± 0.03
UCCUCCUACAGCUUGGAUAGUAUUUAGAUA	0.139 ± 0.019	0.00474 ± 0.0018
UCCUGGUUCAGCUUGCAUAGUAUUUAGAUA	0.106 ± 0.022	0.00378 ± 0.002
UCCUCCUACUCCUUGCAUAGUAUUUAGAAA	0.0907 ± 0.021	0.00457 ± 0.0022
UCCUGGAACACCUUGCAUACUAUUUAGUUA	0.0449 ± 0.0096	0.00273 ± 0.002
UCCUGCUACAGCUUGCAUAGUAUUAAGUAA	0.172 ± 0.042	0.00315 ± 0.0016
UCCUCCUACAGCUUGGAUACUAUUUAGUUA	0.0539 ± 0.0095	0.0118 ± 0.0031
UCCUCCUACAGCUUGCAUAGAAUUAAGUUA	0.127 ± 0.03	0.00382 ± 0.0025
UCCUCCUACAGCUUGCAUAGUAUGUAGUUA	0.041 ± 0.015	0.00354 ± 0.0013
UCCUGGAACAGCUUGCAUAAGUAUUUAGUUA	0.00757 ± 0.004	0.00284 ± 0.0024
UCCUCGAUCAGCUUGCAUAGUAUUUAGAAA	0.115 ± 0.02	0.00579 ± 0.0018
UCCUGGAUGAGCUAGCAUAGUAUUUAGAUA	0.168 ± 0.028	0.00406 ± 0.002
UCCUGGAACAGCUAGCAUAGUAUUUACAAA	0.0718 ± 0.019	0.00337 ± 0.0029
UCCUGCUACAGCUUGCAUAGUAUUUAGCUUA	0.161 ± 0.037	0.00522 ± 0.0019
UCCUGCUAGAGCUUGCAUAGUAUUUACAAA	0.146 ± 0.039	0.00266 ± 0.0021
UCCUGGAUGUGCUUGCAUAGUAUGUAGUUA	0.134 ± 0.026	0.00399 ± 0.0022
UCCUGGUACAGCUUGCAUAGUAUUUAGAAA	0.162 ± 0.03	0.00435 ± 0.0017
UCCUCCUACAGCUAGCAUAGAAUUUAGUUA	0.0602 ± 0.011	0.00325 ± 0.0019
UCCUCCUACAGCUUGCAUAGUAUUUUGAAA	0.148 ± 0.03	0.00602 ± 0.0032
UCCUGGAUCUGCUUGCAUAGUAUUUAGAUA	0.0934 ± 0.016	0.00401 ± 0.0022
